Bioassay records from PubChem.
Rows were chosen to be rich in hits. Some 1.2% of all compounds tested hit in one or more screens of this group.
ugtP null kill = compounds lethal to S. aureus RN4220 ugtP deletion mutant. growth inhibition, % (test concentration not listed). OD600 growth, 16 h. AID 1259309. 330,000 tested, 0.54% active; in the data active = growth inhibition above about 68%;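 also: plate controls were untreated wells for no effect and antibiotic for full effect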
Mtb betalactam = beta-lactam sensitization of Mtb H37Rv; 330,000 tested, 0.27% active; inhibition, % at 25 µM; AID 434955; M. tuberculosis H37Rv growth with meropenem, percent inhibition; call rule not given here;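 also: growth measured after seven days incubation then overnight dye step; 0% = bacteria only wells and 100% = bacteria with antibiotic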
BH1578 lux ind = inducers of Vibrio cholerae quorum light production without autoinducers; AID 588436; 350,000 tested, 0.16% active; activation, % at 18.7 µM; V. cholerae BH1578 lux reporter, luminescence, 6 h; in the data active = activation mostly above about 9.7%, no sharp cut-off; inconclusive = no clear call, values can overlap the other calls; inactive = mostly below about 3.7%
RN4220 kill = S. aureus RN4220 growth inhibition. OD600, 16 h. inhibition, % (no concentration beside the values). 330,000 tested, 0.33% active; in the data active = inhibition above about 85%;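 also: plate controls were untreated cells for no effect and reference antibiotic for full effect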
PfHsp40 rescue = compounds rescuing yeast from Plasmodium falciparum HSP40 toxicity. 340,000 tested, 0.68% active. S. cerevisiae expressing PfHsp40, growth rescue, ATP luminescence. growth rescue, % at 12.5 µM; in the data active = growth rescue above about 28%, passing the limit was not always enough; inconclusive = no clear call, values can overlap the other calls;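 also: yeast W303a lacking pdr1 and pdr3 grown in galactose medium; growth measured after three days at 30 °C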
Active calls of the source: *; i = inactive; ? = inconclusive; · = not tested or not shown.

SMILES	ugtP null kill	Mtb betalactam	BH1578 lux ind	RN4220 kill	PfHsp40 rescue
CCn1nc(C)cc1-c1nnc(Sc2ncc([N+](=O)[O-])s2)n1C	91*	3	1	48	4
c1ccc(-c2nc(NCc3cccnc3)c3oc4ccccc4c3n2)cc1	7	100	12	-2	48*
C[C@H](O)[C@H]1CC[C@H]2[C@@H]3CCC4=CC(=O)CC[C@]4(C)[C@H]3CC[C@]12C	·	-5	i	·	158*
Cc1cc(C(=O)Cn2cncn2)c(C)n1CCc1ccc(F)cc1	4	62	0	1	-2
COc1ccc(C2CC(=O)C=C(c3ccc(Cl)c(F)c3)C2)cc1 (stereo unspecified)	-10	·	·	-2	·
COc1ccccc1CNC(=S)Nc1ccc(F)cc1	6	2	i	5	1
C=CCNC(=S)N1CCC(Cc2ccccc2)CC1	7	2	-1	-1	91*
Cc1ccc(NS(=O)(=O)c2ccc(NC(=O)C(C)Sc3ccc(Cl)cc3)cc2)c(C)c1 (stereo unspecified)	-27	0	i	-10	93*
Cc1ccc2nc(/C(C#N)=C\c3ccc([N+](=O)[O-])o3)[nH]c2c1	99*	100	-1	99*	5
Oc1c(C(Nc2cccc(C(F)(F)F)c2)c2cccnc2)ccc2cccnc12 (stereo unspecified)	-6	-1	0	14	382*
COc1ccc(C#Cc2c(C=O)n(C)c3ccccc23)cc1	100*	63	i	1	-1
COc1cc(C=C2SC(=O)N(Cc3ccccc3Cl)C2=O)ccc1OCc1ccncc1	-9	·	·	2	·
CC(C)C(=O)ON=C1CCS(=O)(=O)c2sccc21	0	·	·	0	·
CCOc1cc(CNCc2ccncc2)cc(Br)c1OCc1ccccc1F	92*	85	i	4	0
CCCCOc1ccc(CN2CCCCC2)cc1	4	1	i	6	-2
Cn1c(CC(=O)NNC(=O)c2cccnc2)nc2ccccc21	-1	0	20*	0	1
C/C(=N\NC(=S)NC1CCCCC1)c1c(F)cccc1F	·	78	0	·	45*
O=C(CCOc1ccccc1)Nc1nnc(-c2ccc3c(c2)OCCO3)o1	-3	94	i	0	-2
CCN1CCN(c2cc(SC(C)C)nc(-c3ccc(OC)cc3)n2)CC1	93*	·	6	-3	0
Cc1ccc2nc(-c3ccc(-c4cccc(Cl)c4)cc3)c(NCc3ccccc3)n2c1	-31	-12	-1	4	2
O=C(COc1ccccc1F)NN=C1CCCc2ccccc21	5	·	·	-3	·
CCN1/C(=C\C(=S)Nc2ccccc2)Sc2ccccc21	0	9	0	-4	0
CCOC(=O)c1c(-c2ccc(F)cc2)csc1NC(=O)c1c(-c2ccccc2)noc1C	·	-10	0	·	32*
CCOc1c(OC(C)=O)ccc(/C=C/c2ccc3cccc(OC(C)=O)c3n2)c1[N+](=O)[O-]	-11	99	-4	4	1
COc1ccc(C=NNC(=O)COc2ccccc2)c(C(=O)O)c1OC	7	·	·	1	·
SMILES	ugtP null kill	Mtb betalactam	BH1578 lux ind	RN4220 kill	PfHsp40 rescue
CCCCCCOc1ccc(CN2CCN(C)CC2)cc1	86*	?	-1	0	-1
COc1ccc(C=NNC(=O)c2nc(-c3ccccc3)n(-c3ccccc3)n2)cc1	5	·	·	-2	·
O=C1C2C(c3cccc(C=Cc4ccccc4)c3)CC=CC2C(c2ccc(C(F)(F)F)cc2)N1Cc1ccccc1 (stereo unspecified)	-6	·	·	17	·
c1ccc(CC2CCN(Cc3ccccn3)CC2)cc1	2	40	i	0	50*
COc1ccc(C=NNC(=O)c2cc(O)c(O)c(O)c2)cc1COc1ccc(C(=O)OCC(C)C)cc1	99*	·	·	26	·
CCNc1ccc(C(=O)OCC)cc1NC(=O)c1cc(S(=O)(=O)N2CCOCC2)ccc1C	2	1	1	-1	113*
COc1ccc(O)c(C=NNC(=S)NCCc2ccccc2)c1	18	·	·	3	·
CCCCCNC(=O)CSC1=NC(=Cc2ccc(Cl)c(Cl)c2)C(=O)N1CC	0	·	·	5	·
CCCCCCCn1c(=O)c(C(=O)OC)c(N)c2ccccc21	-15	-1	-1	2	245*
CC(=O)NC(c1ccccc1)c1cc([N+](=O)[O-])c2cccnc2c1O (stereo unspecified)	33	29	1	34	2
O=C1NC(=S)SC1=Cc1ccccc1Br	100*	·	-4	100*	?
CC(=O)N1c2ccc(S(=O)(=O)NCCC(=O)NCCc3cccc(C)c3)cc2CC1C (stereo unspecified)	7	-3	i	5	68*
CCCCC(=O)NC(c1ccco1)c1cc(Cl)c2cccnc2c1O (stereo unspecified)	5	0	0	23	360*
Cc1ccc2c(c1)C1C(CO2)C(c2ccccc2)[C@]2(C)C(=O)NC(C)C(=O)N12 (stereo partly specified)	4	·	·	7	·
O=C(Nc1ccc(Cl)cc1Cl)c1cc2ccccc2o1	6	2	12	2	-1
COc1ccccc1CN=Cc1[nH]c2ccc(Br)c(Cl)c2c1O	2	10	i	-4	0
COc1ccc(C=NOCC(=O)NC(c2ccccc2)c2ccccc2)c(OC)c1	-7	·	·	0	·
O=C1C(=C(O)c2ccccc2)C(=O)c2ccccc21	-7	-4	2	7	-1
CCCCCCCCCn1c2c(c(=N)c3c1CCC3)CCC2	101*	100	1	100*	-1
COc1ccccc1NC(=O)c1oc2ccccc2c1C	·	·	-1	·	·
CCCCCCCCCCOC(=O)Cn1c(COc2ccccc2)[n+](C)c2ccccc21	·	14	i	·	336*
O=C(Nc1nc(-c2ccccn2)cs1)c1ccc(Br)s1	34	87	0	54	255*
CCCOc1ccc(-c2c(C(=O)NN=Cc3ccncc3)nnn2-c2nonc2N)cc1	-6	·	·	2	·
CC1CCC(C(C)C)C(OC(=O)Cn2c(-c3ccc(Br)cc3)[n+](C)c3ccccc32)C1 (stereo unspecified)	100*	100	-1	100*	0
CCCCNc1c(-c2cccc(-c3ccc(OC)cc3)c2)nc2cc(C)ccn12	9	98	i	2	8
C=C1CCN(C(CC(C)C)C(=O)NCCC(C)C)S(=O)(=O)c2ccccc21 (stereo unspecified)	-2	·	·	5	·
COc1c(Br)cc(Br)cc1C=NNC(=O)c1ccncc1	16	·	·	-5	·
